# Test results as given in PubChem BioAssay (NCATS).
# Inconclusive results are not listed. Entries that show only a call come without a potency. The source made the active and inactive calls. Unless noted, calls follow the shape of the dose curve; as a rule, active = well fitted curve in the direction sought with a large enough effect; inconclusive = small, poorly fitted or top-dose-only effect, or another doubt; inactive = no such curve, though single readings can be large; an effect the other way counts as inactive or inconclusive.
# Experiments:
# [1] = molecular target: Ubiquitin carboxyl-terminal hydrolase 1 (Homo sapiens) (UniProt O94782); test: Inhibitors of USP1/UAF1: Pilot qHTS (AID 504865); details: purified USP1/UAF1, Ub-rhodamine cleavage fluorescence; series mostly up to 114 µM; also: nearly all actives have a fitted effect of over 35% in size; also: potency is read from the fitted curve at half-maximal effect
# Chain of Ubiquitin carboxyl-terminal hydrolase 1 (Homo sapiens) (O94782 whole entry, looked up): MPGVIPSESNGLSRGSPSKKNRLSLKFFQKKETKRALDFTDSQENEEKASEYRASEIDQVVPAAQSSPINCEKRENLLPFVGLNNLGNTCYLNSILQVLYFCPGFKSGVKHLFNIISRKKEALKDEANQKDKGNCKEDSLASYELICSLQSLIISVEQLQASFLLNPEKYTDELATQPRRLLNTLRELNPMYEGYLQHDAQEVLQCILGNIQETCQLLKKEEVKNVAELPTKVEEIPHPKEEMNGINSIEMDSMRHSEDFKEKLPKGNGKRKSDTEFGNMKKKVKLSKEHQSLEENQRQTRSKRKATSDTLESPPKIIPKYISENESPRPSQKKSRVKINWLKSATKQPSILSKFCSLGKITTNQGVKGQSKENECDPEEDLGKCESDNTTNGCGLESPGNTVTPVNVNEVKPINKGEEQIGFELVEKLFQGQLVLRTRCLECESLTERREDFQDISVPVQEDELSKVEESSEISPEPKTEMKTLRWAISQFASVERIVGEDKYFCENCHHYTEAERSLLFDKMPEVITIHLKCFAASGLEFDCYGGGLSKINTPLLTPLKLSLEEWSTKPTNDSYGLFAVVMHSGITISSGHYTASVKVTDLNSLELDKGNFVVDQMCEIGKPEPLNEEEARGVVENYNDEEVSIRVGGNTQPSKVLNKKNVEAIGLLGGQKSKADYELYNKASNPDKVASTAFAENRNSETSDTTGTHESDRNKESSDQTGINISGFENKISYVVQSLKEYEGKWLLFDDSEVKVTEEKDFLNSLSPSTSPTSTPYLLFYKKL
# Procedure, shortened: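 USP1/UAF1 complex at 1 nM preincubated 15 min at room temperature with compound, then Ub-Rho substrate added at 150 nM final. Fluorescence (480/540 nm) read kinetically in 50 mM HEPES pH 7.8, 0.5 mM EDTA, 1 mM TCEP, 0.1 mg/ml BSA, 0.01% Tween-20.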
# [2] = molecular target: ATPase family AAA domain-containing protein 5 (Homo sapiens) (UniProt Q96QE3); test: Validation screen for small molecules that inhibit ELG1-dependent DNA repair in human embryonic kidney (HEK293T) cells expressing luciferase-tagged ELG1 (AID 493107); details: HEK293T ELG1-luciferase level, luminescence, 5-fluorouridine co-treatment, 16 h; series mostly up to 46.1 µM;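 also: cells co-treated with the DNA-damaging agent 5-fluorouridine alongside compound; inhibitors lower the ELG1-luciferase luminescence signal; nearly all actives have a fitted effect of over 70% in size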
# Chain of ATPase family AAA domain-containing protein 5 (Homo sapiens) (Q96QE3 whole entry, looked up, the tested form may be a part): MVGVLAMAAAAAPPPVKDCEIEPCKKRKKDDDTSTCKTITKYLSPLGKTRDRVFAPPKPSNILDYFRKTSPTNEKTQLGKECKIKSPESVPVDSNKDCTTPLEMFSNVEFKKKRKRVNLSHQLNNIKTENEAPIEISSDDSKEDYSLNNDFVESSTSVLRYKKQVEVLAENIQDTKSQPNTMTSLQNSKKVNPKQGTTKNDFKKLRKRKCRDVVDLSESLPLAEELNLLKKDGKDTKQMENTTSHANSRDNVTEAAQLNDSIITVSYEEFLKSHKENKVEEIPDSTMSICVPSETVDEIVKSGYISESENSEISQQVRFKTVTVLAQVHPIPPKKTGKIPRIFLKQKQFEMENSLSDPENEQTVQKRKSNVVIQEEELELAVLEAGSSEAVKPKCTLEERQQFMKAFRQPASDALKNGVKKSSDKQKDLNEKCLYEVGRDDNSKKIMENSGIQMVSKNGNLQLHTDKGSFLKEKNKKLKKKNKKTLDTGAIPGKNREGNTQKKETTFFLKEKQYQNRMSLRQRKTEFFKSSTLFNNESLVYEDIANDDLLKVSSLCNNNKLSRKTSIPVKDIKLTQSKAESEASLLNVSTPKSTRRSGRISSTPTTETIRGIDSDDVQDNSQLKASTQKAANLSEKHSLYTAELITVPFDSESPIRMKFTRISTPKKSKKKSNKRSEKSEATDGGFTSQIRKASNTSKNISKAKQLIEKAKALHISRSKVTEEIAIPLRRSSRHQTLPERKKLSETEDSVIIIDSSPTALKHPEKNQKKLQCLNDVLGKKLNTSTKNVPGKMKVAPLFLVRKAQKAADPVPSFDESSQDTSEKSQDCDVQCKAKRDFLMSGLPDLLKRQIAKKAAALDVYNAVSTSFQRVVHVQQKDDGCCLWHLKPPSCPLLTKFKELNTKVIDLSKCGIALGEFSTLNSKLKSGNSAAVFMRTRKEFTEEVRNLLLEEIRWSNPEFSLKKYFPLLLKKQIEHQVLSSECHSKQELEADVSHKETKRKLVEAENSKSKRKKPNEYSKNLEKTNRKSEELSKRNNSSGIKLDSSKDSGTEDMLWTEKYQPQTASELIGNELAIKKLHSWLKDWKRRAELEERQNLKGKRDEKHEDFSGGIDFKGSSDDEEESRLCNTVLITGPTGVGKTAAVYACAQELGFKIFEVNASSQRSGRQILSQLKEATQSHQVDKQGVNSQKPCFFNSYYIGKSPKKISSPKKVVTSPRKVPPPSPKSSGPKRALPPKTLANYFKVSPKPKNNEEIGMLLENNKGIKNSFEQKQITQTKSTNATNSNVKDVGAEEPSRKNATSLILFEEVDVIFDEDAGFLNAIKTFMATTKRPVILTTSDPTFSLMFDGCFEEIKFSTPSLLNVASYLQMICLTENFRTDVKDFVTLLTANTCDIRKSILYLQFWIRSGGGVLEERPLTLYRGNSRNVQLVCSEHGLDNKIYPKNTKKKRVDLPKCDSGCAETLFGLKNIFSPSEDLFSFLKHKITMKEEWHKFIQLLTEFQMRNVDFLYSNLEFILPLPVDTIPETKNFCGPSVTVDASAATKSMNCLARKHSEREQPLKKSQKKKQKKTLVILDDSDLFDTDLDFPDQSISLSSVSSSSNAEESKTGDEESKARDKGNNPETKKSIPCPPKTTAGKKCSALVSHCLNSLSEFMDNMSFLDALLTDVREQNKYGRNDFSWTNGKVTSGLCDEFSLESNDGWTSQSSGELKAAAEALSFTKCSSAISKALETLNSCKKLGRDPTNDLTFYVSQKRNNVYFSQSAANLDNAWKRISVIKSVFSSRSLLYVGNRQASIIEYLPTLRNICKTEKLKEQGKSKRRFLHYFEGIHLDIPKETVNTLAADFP
# Procedure, shortened: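 Quantitative HTS in HEK293T cells carrying luciferase-tagged ELG1, stimulated with 5-fluorouridine alongside compound for 16 hr. Loss of luciferase signal marks inhibition of ELG1 response.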
# [3] = molecular target: Thyrotropin-releasing hormone receptor (Homo sapiens) (UniProt P34981); test: qHTS for Small Molecule Agonists and Allosteric Enhancers of Human TRH Receptor: Validation Screen for Agonists (AID 493127;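 active = calcium activation more than 3 SD above the typical response in the agonist read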;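 also: intracellular calcium rise by fluo-8 fluorescence before TRH EC20 addition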); details: TRH receptor agonist cell assay; at 2 µM; stronger effect = higher value
# Chain of Thyrotropin-releasing hormone receptor (Homo sapiens) (P34981 whole entry, looked up): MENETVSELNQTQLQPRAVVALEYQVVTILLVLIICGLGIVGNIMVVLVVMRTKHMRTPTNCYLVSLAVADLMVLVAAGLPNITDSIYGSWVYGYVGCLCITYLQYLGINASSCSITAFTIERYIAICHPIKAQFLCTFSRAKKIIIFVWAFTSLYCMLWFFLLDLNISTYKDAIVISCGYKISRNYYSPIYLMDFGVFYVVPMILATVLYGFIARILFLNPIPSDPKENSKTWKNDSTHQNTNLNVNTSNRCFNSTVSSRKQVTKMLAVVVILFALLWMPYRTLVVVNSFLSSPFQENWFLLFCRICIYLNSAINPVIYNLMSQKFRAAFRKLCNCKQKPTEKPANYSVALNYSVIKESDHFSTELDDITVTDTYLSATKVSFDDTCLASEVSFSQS
# Procedure, shortened: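 Gq-coupled calcium mobilization in TRHR cells after compound addition, monitored kinetically with fluo-8 dye on an FDSS reader.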
# [4] = Nrf2 qHTS screen for inhibitors: Validation (AID 493153; active = well fitted inhibition curve with a large enough effect in the main read-out, with a control signal flat, not every such curve was filed as active); details: A549 ARE-Fluc reporter, 18-24 h; viability change: measured here: cytotoxicity max response; luciferase luminescence, at 46.1 µM (top of the series)
# Procedure, shortened: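 Dose-response validation uses reporter A549 cells with firefly luciferase under an antioxidant response element. Compounds stay on cells 18-24 h at 37°C, and luminescence indicates Nrf2-driven transcription.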
# [5] = qHTS for Inhibitors of Cell Surface uPA Generation: Validation Assay (AID 493164); details: mouse cells, plasminogen activation; series mostly up to 38.3 µM;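 also: RAW 264.7 macrophage cells exposed to compound for 18 h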
# Procedure, shortened: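 RAW 264.7, 4000 cells/well, o/n plating; cpd 7-pt 1:5 dilution 2.45 nM–38.3 uM final; 18 h, 37 C/5% CO2; ATP-Lite, 5 s luminescence exposure.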
# [6] = molecular target: Galactokinase (Homo sapiens) (UniProt P51570); test: qHTS Validation Assay for Inhibitors of Human Galactokinase (GALK) (AID 493189); details: purified human GALK enzyme activity, qHTS 7-point titration; series mostly up to 57.5 µM
# Chain of Galactokinase (Homo sapiens) (P51570 whole entry, looked up): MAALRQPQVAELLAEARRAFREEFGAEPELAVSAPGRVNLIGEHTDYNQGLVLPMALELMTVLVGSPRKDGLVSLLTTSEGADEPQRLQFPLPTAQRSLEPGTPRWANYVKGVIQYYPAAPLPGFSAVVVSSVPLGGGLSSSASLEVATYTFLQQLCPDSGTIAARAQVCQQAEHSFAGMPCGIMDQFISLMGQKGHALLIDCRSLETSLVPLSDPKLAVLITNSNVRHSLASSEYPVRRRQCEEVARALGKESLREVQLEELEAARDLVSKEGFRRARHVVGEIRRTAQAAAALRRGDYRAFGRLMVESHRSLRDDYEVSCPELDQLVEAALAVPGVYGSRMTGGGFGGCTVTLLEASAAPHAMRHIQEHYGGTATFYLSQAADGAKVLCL
# Procedure, shortened: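 GALK (5 nM) with 35 uM ATP and 100 uM galactose in HEPES pH 8.0 with MgCl2, NaCl, DTT and BSA. Reaction ran 1 h at room temperature. Residual ATP read by Kinase-Glo Plus luminescence.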
# [7] = Validation screen for small molecules that induce DNA re-replication in SW480 colon adenocarcinoma cells (AID 504364); details: DNA re-replication phenotype (high-content imaging); series mostly up to 46.1 µM
# Text: H Molecular Libraries Probe Production Network [MLPCN]
# (§1) NIH Chemical Genomics Center [NCGC]
# Assay Provider: Melvin DePamphilis, NICHD, NIH
# Eukaryotic cells normally restrict genome duplication to once per cell division. When this process is aberrant, DNA re-replication occurs when cells reinitiate DNA replication before the first round of replication is complete. DNA re-replication induces the DNA damage response, arrests cell proliferation, and triggers apoptosis. The cell cycle components cyclin A, Cdt-1, Cdc6 and geminin are critical regulators of this process and their misregulation results in DNA re-replication in normal and cancer cells. To identify compounds that induce re-replication in normal cells, an image-based assay was used to measure DNA content of nuclei, as detected by the fluorescent DNA binding dye, Hoechst. Cell nuclei were imaged by a fluorescence scanning plate imager and compounds that induce DNA re-replication were identified by the increase of nuclei with elevated fluorescence intensity.#
# For screening, 250 cells in 5 uL/well were dispensed into black clear 1536-well plates (Aurora) using a solenoid-based dispenser. Following transfer of 23 nL compound or DMSO vehicle by a pin tool, the plates were incubated 48 hr at 37 C and 5% CO2. […]
# [8] = molecular target: Peptidyl-prolyl cis-trans isomerase NIMA-interacting 1 (Homo sapiens) (UniProt Q13526); test: qHTS Validation Assay to Find Inhibitors of Pin1 (AID 504536; active = well fitted inhibition curve with a large enough effect in the polarisation, with a control signal flat, not every such curve was filed as active; the % refers to the polarisation); details: Pin1 fluorescence polarization peptide binding assay; series mostly up to 57.5 µM
# Chain of Peptidyl-prolyl cis-trans isomerase NIMA-interacting 1 (Homo sapiens) (Q13526 whole entry, looked up): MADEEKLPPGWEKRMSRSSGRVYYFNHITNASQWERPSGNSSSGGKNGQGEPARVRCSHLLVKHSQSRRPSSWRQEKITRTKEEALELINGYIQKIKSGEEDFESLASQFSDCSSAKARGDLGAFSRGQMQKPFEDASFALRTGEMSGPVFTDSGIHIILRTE
# Text: NIH Molecular Libraries Probe Production Network [MLPCN]
# as §1
# The unique chemical properties of Pro allow for the adoption of two completely distinct amide bond conformations (cis and trans). Peptidyl-prolyl cis/trans isomerases (PPIases) are evolutionary conserved enzymes that catalyze cis/trans isomerization of peptidyl-prolyl peptide bonds. Distinct from all other PPIases such as cyclophilins and FK506-binding proteins (FKBPs), Pin1 binds a subset of phos.Ser/Thr-Pro-containing proteins using its protein-targeting WW domain and isomerizes only specific phos.Ser/Thr-Pro bonds, which cannot be effectively catalyzed by other known PPIases. […]
# The goal of this screen is to find small-molecule inhibitors of Pin1 using a fluorescence polarization competition assay. […]
# Pin1 (0.6 uM) was dispensed into black, solid 1536-well plates at 2 uL/well in 10 mM HEPES (pH 7.5), 10 mM NaCl, 0.01% Tween20, 1 mM DTT, and 1% glycerol. […] The plates were measured on a ViewLux plate reader for fluorescence polarization signal using a 480/20 nM nm excitation filter and 540/25 nM nm S and P emission filters with a 20 second exposure. The %Activity was determined from the corrected fluorescence polarization values. […]
# Concentration-response curves were fitted to the signals arising from the resulting fluorescence polarization. […]
# [9] = molecular target: Phosphoglycerate kinase, glycosomal (Trypanosoma brucei brucei) (UniProt P07378); test: qHTS Validation Assay to Find Inhibitors of Phosphoglycerate Kinase (AID 504547); details: enzymatic PGK inhibition, coupled luminescence read-out; series mostly up to 57.5 µM
# Chain of Phosphoglycerate kinase, glycosomal (Trypanosoma brucei brucei) (P07378 whole entry, looked up): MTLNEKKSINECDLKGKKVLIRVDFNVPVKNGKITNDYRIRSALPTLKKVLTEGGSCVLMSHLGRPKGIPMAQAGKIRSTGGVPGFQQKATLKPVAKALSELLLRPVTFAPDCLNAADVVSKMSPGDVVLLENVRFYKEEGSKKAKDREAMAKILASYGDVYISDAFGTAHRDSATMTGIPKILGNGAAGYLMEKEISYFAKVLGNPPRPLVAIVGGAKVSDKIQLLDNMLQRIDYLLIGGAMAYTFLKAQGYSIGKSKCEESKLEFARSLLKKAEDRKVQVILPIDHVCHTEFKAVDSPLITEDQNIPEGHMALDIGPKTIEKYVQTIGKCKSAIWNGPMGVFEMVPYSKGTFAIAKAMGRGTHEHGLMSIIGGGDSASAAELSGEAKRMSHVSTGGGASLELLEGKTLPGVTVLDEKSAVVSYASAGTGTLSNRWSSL
# Procedure, shortened: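 Substrate/PGK mix plus compound; reaction started with GAPDH (100nM final) to form 1,3-BPG; 60 min RT; Kinase-Glo Plus 10 min; luminescence. TEA 100mM pH 7.6, MgCl2 5mM, Tween-20 0.01%.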
# [10] = molecular target: phosphoglycerate mutase (Leishmania major) (UniProt Q4Q090); test: qHTS Validation Assay to Find Inhibitors of Phosphoglycerate Mutase (AID 504548); details: biochemical enzyme activity; series mostly up to 57.5 µM
# Chain of phosphoglycerate mutase (Leishmania major) (Q4Q090 1-553): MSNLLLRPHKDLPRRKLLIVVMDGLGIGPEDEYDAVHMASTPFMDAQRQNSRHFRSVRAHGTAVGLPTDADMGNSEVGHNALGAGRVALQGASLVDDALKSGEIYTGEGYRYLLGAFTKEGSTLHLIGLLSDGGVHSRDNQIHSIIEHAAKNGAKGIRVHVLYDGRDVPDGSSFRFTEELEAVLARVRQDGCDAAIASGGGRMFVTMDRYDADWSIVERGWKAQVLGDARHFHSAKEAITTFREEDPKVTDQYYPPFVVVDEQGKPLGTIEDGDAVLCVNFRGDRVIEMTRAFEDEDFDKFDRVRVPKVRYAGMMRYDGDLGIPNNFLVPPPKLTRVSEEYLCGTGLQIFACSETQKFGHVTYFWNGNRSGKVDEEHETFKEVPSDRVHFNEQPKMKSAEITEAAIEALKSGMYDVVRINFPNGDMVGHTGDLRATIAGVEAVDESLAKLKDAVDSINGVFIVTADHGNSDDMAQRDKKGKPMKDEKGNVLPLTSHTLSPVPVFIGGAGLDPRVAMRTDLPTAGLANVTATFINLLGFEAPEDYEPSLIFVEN
# Procedure, shortened: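 Luminescent end-point read-out via Kinase-GloPlus after a 10-minute development. Reaction: 1.25nM Leishmania major PGAM with substrate and compound, 45 minutes at room temperature in TEA buffer (pH 7.6) with MgCl2 and Tween-20.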
smiles,measurement,setting,value
CN(C)CCCn1cc(C2=C(c3c[nH]c4ccccc34)C(=O)NC2=O)c2ccccc21,Potency,[1],50.1 µM (active)
COC1C(OC(=O)/C=C/C=C/C=C/C=C/C(=O)O)CCC2(CO2)C1C1(C)OC1CC=C(C)C (stereo unspecified),Potency,[1],inactive
NCCCC(=O)O,outcome,[2],inactive
same,activation,[3],-0.125% (inactive)
same,outcome,[4],inactive
same,viability change,[4],14.4%
same,outcome,[5],inactive
same,outcome,[6],inactive
same,outcome,[7],inactive
same,outcome,[8],inactive
same,outcome,[9],inactive
same,outcome,[10],inactive
same,Potency,[1],inactive
O=C(O)CC(O)(CC(=O)O)C(=O)O,Potency,[1],inactive
CCCOc1ccc2nc(NC(=O)OC)sc2c1,Potency,[1],inactive
C1CNCCN1,Potency,[1],inactive
COc1cc(C[C@H]2C(=O)OC[C@@H]2Cc2ccc(OC)c(OC)c2)ccc1O,Potency,[1],inactive
CN[C@H]1CC[C@@H](c2ccc(Cl)c(Cl)c2)c2ccccc21,outcome,[4],inactive
same,viability change,[4],1.73%
same,outcome,[5],inactive
same,outcome,[6],inactive
same,outcome,[7],inactive
same,outcome,[8],inactive
same,outcome,[9],inactive
same,outcome,[10],inactive
same,Potency,[1],inactive
